# D2 ag-1 = activates the human D2 dopamine receptor; 0.53% of 340,000 active; activation, % at 2 µM; AID 485358; HEK293 T-REx D2 cells, calcium flux agonist mode;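 active = activation over 3 SD above normal in the single-dose calcium agonist read, cut at about 30% in these data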; note: 0% is about no effect
# Target sequence (P14416 whole entry, looked up): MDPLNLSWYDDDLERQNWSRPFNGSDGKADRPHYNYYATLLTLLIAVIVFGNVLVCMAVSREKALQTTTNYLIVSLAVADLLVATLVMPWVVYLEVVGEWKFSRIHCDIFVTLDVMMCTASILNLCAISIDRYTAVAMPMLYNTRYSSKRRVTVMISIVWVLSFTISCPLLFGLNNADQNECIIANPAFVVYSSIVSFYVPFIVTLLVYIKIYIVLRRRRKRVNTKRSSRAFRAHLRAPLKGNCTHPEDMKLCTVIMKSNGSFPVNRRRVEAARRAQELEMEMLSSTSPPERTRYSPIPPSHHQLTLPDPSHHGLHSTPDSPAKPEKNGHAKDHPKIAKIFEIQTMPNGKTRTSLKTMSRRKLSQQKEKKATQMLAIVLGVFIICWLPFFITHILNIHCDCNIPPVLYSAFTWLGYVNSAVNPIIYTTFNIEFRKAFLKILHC
#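 HEK293 Trex D2 cells, tetracycline-induced, o/n 30 C 5% CO2; no-wash Ca dye, RT 30–90 min; 10-cycle baseline, 23 nl cpd added, kinetic Ca read 180 s; agonist hits = positive Ca response.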
# D2 antag = antagonizes the human D2 dopamine receptor; HEK293 TREx D2 cells, calcium flux, dopamine EC80; inhibition, % at 10 µM; 2% of 340,000 active; in the data active = inhibition above about 30%; inactive = below that, where a call was filed; note: 0% is about no effect
#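 In this primary screen, negative modulation is detected by tracking calcium flux after an EC80 dopamine challenge in inducible HEK293 T-REx D2 cells preexposed to test compound for 180 s.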
# D2 PAM-1 = human D2 receptor positive allosteric modulation; P14416; AID 624464; potentiation, % (test concentration not listed); 0.23% of 360,000 active; DiscoveRx D2 beta-arrestin cells, luminescence, 90 min; 100% = 57 uM dopamine signal; in the data active = potentiation above about 50%; inconclusive = mostly about 30% to 49%
#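 D2 cells co-treated with compound plus 50 nM dopamine (EC20) for 90 min at 37 deg C to detect potentiation. Beta-arrestin recruitment was read as enzyme-fragment luminescence after 1 h at ambient temperature. Full response was set by 57 uM dopamine.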
# D2 ag-2 = activates the human D2 dopamine receptor; P14416; 0.084% of 360,000 active; activation, % (test concentration not listed); DiscoveRx PathHunter D2 beta-arrestin, luminescence, 90 min; 100% = 57 uM dopamine signal; AID 624465; in the data active = activation above about 40%; inconclusive = between about 15% and that limit
#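 DiscoveRx PathHunter D2 beta-arrestin cells (2,100/well) attached overnight, then compound-stimulated 90 min at 37 C in HBSS/10 mM HEPES/0.1% Tween-20 buffer; beta-galactosidase complementation read by luminescence after 1 h at ambient temperature. Dopamine 57 uM final (EC100) as control.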
# D2 PAM-2 = D2 dopamine receptor (human) potentiation. potentiation, % at 10 µM. HEK293 T-REx D2, calcium flux, EC20 dopamine potentiation. 0.34% of 340,000 active. P14416;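 active = potentiation over 3 SD above the plate norm, cut at about 30% in these data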; note: 0% is about no effect
#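 Calcium flux readout, no-wash dye, 1 read/s. Inducible HEK293 Trex D2 line, overnight 30 C. Compound alone 180 s (agonist flags), then EC20 dopamine, another 180 s to score potentiation.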
# * marks the source's active call; other numbers are inactive results; ? = inconclusive; · = no result shown. An excerpt weighted towards active compounds, which were near 2.4% of everything screened.
SMILES,D2 ag-1,D2 antag,D2 PAM-1,D2 ag-2,D2 PAM-2
COC(=O)c1ccc([N+](=O)[O-])cc1N1C(=O)C2C3CCC(C3)C2C1=O (stereo not given),-0.2,52.7*,7.2,?,-0.7
COc1ccc(OCCOCCN2CCN(C)CC2)cc1,-0.3,-3.4,-1.7,-2.1,-10.5
CC(=N/O)/C(C)=N\NC(=O)c1ccccn1,0.2,-9.9,-10.9,1.0,-1.7
COC(=O)COc1ccc2c(-c3cccc([N+](=O)[O-])c3)cc(=O)oc2c1,0.9,49.5*,19.0,1.1,-7.0
CCOc1ccc(OCC)c2sc(C)nc12,-2.1,-23.5,-6.5,-4.3,36.9*
CC(=O)NC(CC(=O)OCc1ccc([N+](=O)[O-])cc1)c1ccccc1 (stereo not given),-1.3,-3.8,-6.6,-2.7,36.7*
Cc1c(Cl)c([N+](=O)[O-])nn1CC(=O)NCc1cccnc1,-0.4,39.3*,0.3,2.9,-1.6
O=C(/C=C/Nc1ccc(F)cc1)c1ccc(Oc2ncccn2)cc1,-0.1,34.5*,-8.0,-3.0,1.7
CC(C)NC(=O)COc1coc(CN2CCN(C(=O)c3ccco3)CC2)cc1=O,-0.1,49.7*,-22.4,-3.6,7.1
CC(Oc1ccc(F)cc1)C(=O)Nc1cc(S(=O)(=O)N2CCOCC2)ccc1N1CCCC1 (stereo not given),-1.1,-9.1,-34.0,3.2,-5.1
COc1cc2nc(CN3CCN(S(=O)(=O)c4ccccc4[N+](=O)[O-])CC3)[nH]c(=O)c2cc1OC,·,·,-8.9,0.1,·
O=C1[C@H](c2ccccc2)[C@@H](c2ccccc2)N1c1ccncc1,·,·,·,0.3,·
COc1ccc(OC)c(N2C(=O)CC(Cc3ccc(Cl)cc3)C2=O)c1 (stereo not given),0.6,-22.1,-13.1,-2.3,29.4
COc1ccc(NC(=O)c2nc3nc(C)cc(C(F)F)n3n2)cc1OC,-0.2,8.1,-6.6,1.8,5.2
Cc1ccc(NC(=O)C2CCCN(c3ncnc4c3nc3n4CCCCC3)C2)cc1Cl (stereo not given),-0.4,33.1*,-15.4,-2.5,-9.2
CN(Cc1ccccc1)C(=O)C1CCN(S(=O)(=O)c2ccc3c(c2)oc(=O)n3C)CC1,-0.5,·,·,·,-5.3
CC(C(=O)OCC(=O)c1ccc(Br)cc1)N1C(=O)C2C3C=CC(C3)C2C1=O (stereo not given),2.4,-19.6,-1.2,-3.3,32.2*
CN1CCc2c(n(CC(O)CN(CCO)CCO)c3ccccc23)C1=O (stereo not given),-2.9,6.5,-8.1,-5.5,11.2
CCOC(=O)CC1Sc2ccccc2NC1=O (stereo not given),·,-10.6,-4.0,-3.6,17.7
CCc1ccc(NC(=O)C2=CC(c3ccc4c(c3)OCO4)=NS(=O)(=O)N2C)cc1,0.6,·,·,·,-3.3
CCN(CC)S(=O)(=O)c1ccc(OC)c(NC(=O)c2cc([N+](=O)[O-])ccc2N2CCOCC2)c1,·,·,-4.2,0.0,·
Cc1ccc(C)c(Cn2c(CO)nc3ccccc32)c1,-0.5,-18.8,-7.7,-2.6,15.4
CSCCC(NC(=O)c1ccccc1)C(=O)Nc1ccncc1 (stereo not given),-0.1,-32.6,-1.0,3.4,-7.4
Cc1ccc(Nc2cc(C)c(C#N)c3nc4ccccc4n23)cc1Cl,0.8,·,·,·,10.4
Cc1ccc(C)c(Cn2ncc3ccccc32)c1,-1.0,-19.3,-4.0,-3.8,41.3*
SMILES,D2 ag-1,D2 antag,D2 PAM-1,D2 ag-2,D2 PAM-2
Cc1nc(Cl)sc1C(=O)Nc1ccc(Cl)cc1,-0.4,40.2*,-0.8,-3.2,10.3
Cc1ccc(NC(=O)C2CCN(c3ncnc4c3nc3n4CCCCC3)CC2)cc1Cl,-0.3,-14.2,-6.3,0.4,-6.4
CCCN1CCN(C(=O)CCc2nnc3ccc(N4CCN(c5cccc(OC)c5)CC4)nn23)CC1,-0.6,31.8*,-4.3,-6.0,-5.2
CCc1nc2ccccc2n1CC(=O)NC1CCS(=O)(=O)C1 (stereo not given),·,·,-36.7,-2.4,·
O=C(CN1CCOCC1)Nc1scc2c1c(=O)oc1ccccc12,0.0,35.7*,-1.7,-1.0,-7.0
O=C(Cc1cccs1)NCCCc1ccccc1,-0.5,69.4*,13.1,3.1,-12.0
CCOc1ccc(/C=C2\CCC(C3CCCC3)C2=O)cc1 (stereo not given),-1.4,37.4*,-0.3,2.3,-3.4
Cc1n[nH]c(C)c1Sc1ccccc1N,-0.1,-6.9,0.2,2.9,-8.4
CCOc1ccc(NC(=O)NCCCN2CCN(c3ccc(F)cc3)CC2)cc1,4.6,·,·,·,-24.0
CCc1ccc(OCC(=O)N(Cc2cccs2)c2ccc(Cl)cc2)cc1,·,·,·,·,7.4
CN(C)[C@@H]1CCC[C@H]1OC(=O)C(c1ccccc1)c1ccccc1,-0.1,46.9*,-34.2,-1.9,-24.7
CCN(CC)S(=O)(=O)c1cc(NC(=O)c2cc([N+](=O)[O-])ccc2N2CCOCC2)ccc1C,0.0,37.3*,-35.8,-4.5,-4.4
CN(Cc1ccccc1)C(=O)CN1CCN(S(=O)(=O)c2ccccc2F)CC1,·,·,-11.1,0.3,·
CC(=O)N1CCc2cc(C(=O)CN3CCC(C)CC3)ccc21,0.7,7.2,-3.9,2.0,-3.9
Cc1cc(C)n(-c2nc(C)nc(NCc3ccccc3)n2)n1,2.8,6.6,-42.9,-4.3,0.9
COc1ccc(S(=O)(=O)N(C)C)cc1NC(=O)Cc1ccc(S(=O)(=O)N2CCOCC2)s1,0.0,25.2,-20.9,0.4,-15.7
CCN(CC(=O)Nc1c(F)cccc1F)C(=O)c1ccc(N2CCCC2)c([N+](=O)[O-])c1,0.3,31.1*,-25.0,-9.0,7.7
COCCn1c(SCC(=O)Nc2ccccc2OC)nc2ccccc21,1.3,34.6*,0.3,-4.6,10.7
COc1ccccc1C1SCCN1S(=O)(=O)c1cccc(C(F)(F)F)c1 (stereo not given),0.5,47.4*,-7.7,-1.1,-1.6
Cc1ccc(CNC(=O)Cn2cc(S(=O)(=O)Cc3cccc(Cl)c3)c3ccccc32)cc1,-0.3,·,·,·,1.5
O=C(O)/C=C/C(=O)N1CCN(S(=O)(=O)c2cccc(C(F)(F)F)c2)CC1,0.0,31.1*,?,2.6,5.0
CN1CCN(NC(=O)CSc2ccc(Cl)cc2Cl)CC1,0.4,45.8*,-4.2,-2.3,2.6
COc1ccc(-c2cc(N)n(S(=O)(=O)c3c(F)c(F)c(F)c(F)c3F)n2)cc1OC,2.7,34.9*,-11.4,-0.1,-4.0
Cc1ccc(C(=O)NC(=S)NNC(=O)c2ccc([N+](=O)[O-])cc2)cc1,1.5,33.2*,-1.5,-2.3,0.2
O=[N+]([O-])c1ccccc1NC1CCN(Cc2ccccc2)CC1,-1.2,39.2*,-18.6,-5.3,-24.6
COc1ccc(S(=O)(=O)N(C)C)cc1NC(=O)c1ccc2c(c1)NC(=O)C(C)S2 (stereo not given),-1.2,76.6*,-35.8,-3.7,-21.0
O=C(Nc1ccc(O)cc1)c1ccccc1OCc1ccccc1,0.6,-0.2,0.1,2.1,13.9
